According to the supplement of paper PMC10681739:

These sequences were tested against RUNX1 (UniProt Q01196) (assay: RUNX1 binding intensity (PBM fluorescence) in presence of ETS1, normalised to RUNX1-only experiment (arbitrary fluorescence units); higher = stronger binding). Conditions: RUNX1 concentration 2 nM; ETS1 concentration 25 nM.
Protocol: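 Cooperative gcPBM on 36-bp genomic probes with neighbouring ETS1 and RUNX1 sites. Recombinant human RUNX1 (2 nM) was incubated alone or with ETS1 (25 nM) and detected with anti-RUNX1 antibody plus Alexa488 secondary. Values are medians over 4 replicate spots; the RUNX1+ETS1 data were normalised to the RUNX1-only data. The probes sit in constant array flanks that are not printed.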
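Further: Full-length recombinant human ETS1 or RUNX1 bound to double-stranded 36-bp genomic probes on microarrays, detected by protein-specific primary antibody and Alexa488 secondary, spot fluorescence as median of four replicate spots.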

Sequence of RUNX1 (Q01196 whole entry): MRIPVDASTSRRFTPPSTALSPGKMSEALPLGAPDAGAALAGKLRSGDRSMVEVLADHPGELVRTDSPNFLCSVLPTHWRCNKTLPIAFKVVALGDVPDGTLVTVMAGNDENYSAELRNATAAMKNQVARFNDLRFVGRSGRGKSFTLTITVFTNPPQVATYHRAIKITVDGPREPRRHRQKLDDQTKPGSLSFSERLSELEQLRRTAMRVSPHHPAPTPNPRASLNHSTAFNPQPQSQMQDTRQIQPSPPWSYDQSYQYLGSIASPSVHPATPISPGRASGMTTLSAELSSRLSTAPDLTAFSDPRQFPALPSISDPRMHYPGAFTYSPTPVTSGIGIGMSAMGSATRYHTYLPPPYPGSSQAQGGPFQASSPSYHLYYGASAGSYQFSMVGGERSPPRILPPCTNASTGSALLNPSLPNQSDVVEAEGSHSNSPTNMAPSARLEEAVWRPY

Row | Sequence | RUNX1 binding intensity
1 | AGGCCCCGCCCCTTCCGCCCACAGAGCCCGCCACTT | 1730
2 | ACCTGTGTTCTGGCAGGATGTGGTTGACCTCAGCAG | 2700
3 | CATACAGGATGCTGGGGTATGTAAAACAAACCACGG | 964
4 | CGGGTTGGGCAGGAAGCAGCATGACCGCAGTGGGTC | 3250
5 | CTGTCCCTAGCAGGATGTGGTTTGCACATTGCTGCT | 4600
6 | CTTGTGCCTACATCCTGTAGCTGTGGTTTAGGGACG | 2050
7 | TGACATTTCCGGCCCCACCTCGGCCCGCAGCGCCGC | 2320
8 | TGCTTCTGAGGAAGTGATCTGTGGTCAAAGAAAGAA | 1180
9 | GGGCTCCCAGAAGGATGTGGTTTCTGAGTACGTTGG | 1260
10 | CTCGCCCCATTTCCCGTAAATATCAGCCACAGACCA | 1900
11 | GTGACGGATATCCACCGGGCCCTGTGGTTTCCAACA | 986
12 | ACAGGAAATGACATCAGAATCTCCAAACCACAACCA | 2110
13 | CTGCTGACCAAAACAGGATGTGGTCTACACAAAGTG | 3500
14 | GCCCCGGAAGCTCCTTAAGGAGGACCGTGTGGGTTT | 944
15 | CAGTGACAGGAAGTGGTTCAGCGGTTGTTTAGGGCT | 3830
16 | AGGTCTCCGGAAGTGGGTCTGCGGCGCGCGGGATGC | 3290
17 | TGGGGCTAGGCTTCCGGGGCTCTGCGGTCCTCGGCC | 1180
18 | CTTCTACTTCCTGCCCCGCCCCCAGCTGTGGTCACA | 3430
19 | GTCCCCGACTTCCGCTCTCGGTTGGTGGTTGGCTTT | 2590
20 | GTGAATGAGGGGGAAGGAAGTGGTTTGGAAAAATAC | 962
21 | CCCCGCCTCTTCCGCTTCTGTGGTCTGATCTGCCTG | 3860
